mIDH1 inhibitor: inhibitors of human mutant IDH1 R132H; O75874; IDH1-R132H enzyme, NADPH consumption, diaphorase/resazurin fluorescence; Potency, µM (highest dose often 76.6 µM), usual class: inhibitors; 0.093% of 390,000 active; AID 602179; note: nearly all actives have a fitted effect of over 65% in size
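IDH1-R132H (0.5 ug/mL dispensed) in pH 7.5 Tris buffer was preincubated 30 min with compound, then given a substrate mix of 0.016 mM NADPH and 2 mM alpha-KG for 80 min at room temperature; remaining NADPH was read by diaphorase/resazurin fluorescence.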
FBPA coupling cs: inhibits coupling enzyme system, counter-screen for aldolase hits; coupling enzyme system counterscreen, AmpLite Red fluorescence; activity change, negative = inhibition, % at 58.2 µM, hits read low; 0.67% of 290,000 active; AID 2472; in the data active = activity change below about -30%
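First, compound is pin-transferred into glyceraldehyde-3-phosphate coupling-enzyme reagent at 57.5 uM final and held 10 min at RT. Next, substrate, coupling system and AmpLite Red are added. After 20 min RT, fluorescence (525/598 nm) is read.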
Eya2 inh: blocks the phosphatase activity of human Eya2; Potency, µM (series often up to 76.9 µM), usual class: inhibitors; 0.006% of 330,000 active; O00167; recombinant Eya2, OMFP fluorescence dephosphorylation (OMFP is methylfluorescein phosphate)
Target sequence (O00167 whole entry, looked up): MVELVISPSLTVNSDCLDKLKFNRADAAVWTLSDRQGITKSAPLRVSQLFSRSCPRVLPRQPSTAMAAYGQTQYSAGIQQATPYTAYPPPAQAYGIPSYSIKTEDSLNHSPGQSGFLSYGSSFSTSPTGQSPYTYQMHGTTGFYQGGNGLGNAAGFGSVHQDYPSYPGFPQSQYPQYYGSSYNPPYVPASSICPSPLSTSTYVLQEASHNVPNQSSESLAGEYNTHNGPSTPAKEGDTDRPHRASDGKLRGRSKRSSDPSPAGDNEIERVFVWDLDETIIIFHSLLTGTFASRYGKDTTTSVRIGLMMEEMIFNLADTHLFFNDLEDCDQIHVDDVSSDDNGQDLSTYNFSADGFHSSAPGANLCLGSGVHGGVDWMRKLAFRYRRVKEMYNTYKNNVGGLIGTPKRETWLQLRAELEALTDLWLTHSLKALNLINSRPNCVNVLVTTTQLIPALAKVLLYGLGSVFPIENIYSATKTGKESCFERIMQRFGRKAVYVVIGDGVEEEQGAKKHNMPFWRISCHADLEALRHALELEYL
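Eya2 protein (added as 0.2 uM solution) was preincubated with compound for 10 min at ambient temperature in 50 mM HEPES pH 7.5, 50 mM NaCl, 5 uM MgCl2, 0.05% BSA, 1 mM DTT. OMFP (added at 50 uM) then reacted 10 min; fluorescence read at 485/525 nm.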
TrxR1 substrate: is turned over as a substrate by rat TrxR1. purified TrxR1 substrate turnover, NADPH consumption readout. O89049. Potency, µM (titrated, usually from 114 µM). 0.01% of 390,000 active. AID 588456; note: nearly all actives have a fitted effect of over 50% in size
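Rat TrxR1, dispensed at 90 nM, was prereduced with 400 uM NADPH (final) for 5 min at ~22 deg C, then incubated with compound 15 min before 400 uM selenite. A first-read NADPH fluorescence drop versus no-compound background flagged substrates.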
TrxR1 inh: inhibitors of rat thioredoxin reductase 1. O89049. recombinant rTrxR1, NADPH fluorescence consumption, selenite substrate. Potency, µM (highest dose often 114 µM), actives largely listed as inhibitors. 1% of 390,000 active. AID 588453; note: nearly all actives have a fitted effect of over 65% in size
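Rat TrxR1 (90 nM in the dispensed reagent) was pre-reduced with 400 uM NADPH for 5 min at room temperature, then incubated with compound for 15 min. After 400 uM selenite was added, NADPH fluorescence (Ex 340/Em 450 nm) was followed for 8 min.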
Large screens that a line does not name were inactive; ! = a repeat was not active. In the library only some 1.5% were active in any assay of this set; here they are far more common. Unless noted, calls come from the whole dose curve; as a rule, active = well fitted curve in the direction sought with a large enough effect; inconclusive = small, poorly fitted or top-dose-only effect, or another doubt; inactive = no such curve, though single readings can be large; an effect the other way counts as inactive or inconclusive.

NCC1OC(O[C@H]2[C@H](O)[C@@H](OC3C(O)C(N)CC(N)C3OC3OC(CO)C(O)C(O)C3N)O[C@@H]2CO)C(N)C(O)C1O (some centres undefined)	none (no result: mIDH1 inhibitor, FBPA coupling cs)
CCCC(=O)N1CCN(c2ccc(NC(=O)c3cc4ccccc4o3)cc2Cl)CC1	FBPA coupling cs -40
COc1ccc(OC)c(-n2c3c(cc(-c4nc(-c5ccc(Cl)cc5)cs4)c2=O)C(=O)CC(C)(C)C3)c1	mIDH1 inhibitor 1.26µM (no result: FBPA coupling cs, Eya2 inh)
O=S(=O)(Nc1cc(O)cc2cccnc12)c1ccc(Cl)s1	FBPA coupling cs -64 (no result: mIDH1 inhibitor, Eya2 inh, TrxR1 substrate, TrxR1 inh)
O=Cc1ccc2ccc3cccnc3c2n1	none
COc1ccc(-c2ccoc2)cc1C1C2C=CCC(C)C2C(=O)N1Cc1ccccc1 (centres undefined)	TrxR1 inh inconclusive (no result: mIDH1 inhibitor, Eya2 inh)
CCCCCCCCCC[n+]1cc(Br)cc(Br)c1	none (no result: mIDH1 inhibitor, FBPA coupling cs, Eya2 inh)
CCOC(=O)c1c(C)oc2c1c(C(c1ccccc1)N1CCOCC1)c(O)c1ccccc12 (centres undefined)	FBPA coupling cs -42
Cc1ccc(NCc2ccc(O)c3ncccc23)cc1	TrxR1 inh 0.5µM
COC(=O)[C@H](CC(C)C)NC(=O)c1ccc(NC[C@@H](N)CS)cc1-c1cccc2ccccc12	none (no result: mIDH1 inhibitor, Eya2 inh, TrxR1 substrate, TrxR1 inh)
CCn1c(C)nc2cc(C(=O)N/N=C/c3ccc(O)c(O)c3O)ccc21	FBPA coupling cs -53
CCc1ccc(C(=O)COC(=O)CNC(=O)c2ccco2)cc1	none
CCC(=O)OCCNc1cc(SCCC(=O)OC)c2nonc2c1[N+](=O)[O-]	TrxR1 inh 8.91µM
CC(C)c1ccc(NC(=O)CSc2nnc(-c3ccccc3)n2C)cc1	none (no result: mIDH1 inhibitor, FBPA coupling cs, Eya2 inh)
CCCC(=O)NC(C)c1nc2ccccc2[nH]1 (centres undefined)	none
COc1ccccc1N1CCN(C(=O)/C=C/c2ccccc2)CC1	none
COc1ccc2c(c1)CCc1c(C(=O)N3CCOCC3)noc1-2	TrxR1 inh 20µM
NC(N)=Nc1cc2ccccc2c2ccccc12	FBPA coupling cs -33.8 (no result: mIDH1 inhibitor, TrxR1 substrate, TrxR1 inh)
CCNc1nc(N2CCCN(C)CC2)nc2cc(OC)c(OC)cc12	none (no result: mIDH1 inhibitor, FBPA coupling cs, Eya2 inh)
CC(=O)c1ccc2c3c(cccc13)CC2	none
CCN(CC)S(=O)(=O)c1cccc(C(=O)N/N=C/c2ccc(O)c(O)c2O)c1	FBPA coupling cs -41
CCOC(=O)c1c(C)oc2c1c(C(c1cccnc1)N1CCCCC1)c(O)c1ccccc12 (centres undefined)	FBPA coupling cs -36, TrxR1 inh 7.1µM
CCOC(=O)c1c(C)oc2c1c(/C=N/c1ccccn1)c(O)c1ccccc12	none (no result: mIDH1 inhibitor, FBPA coupling cs, Eya2 inh)
O=C(O)c1cccc(Cn2c(Cl)c(/C=N/NC(=O)c3ccccc3)sc2=O)c1	none
CCN(CCO)c1ccc(NC(=S)Nc2cccc(S(=O)(=O)N(C)C)c2)cc1	FBPA coupling cs -40.6, TrxR1 inh inconclusive
Cc1cc(NC2CCCCC2)nc(-n2nc(C)cc2C)n1	none (no result: mIDH1 inhibitor, FBPA coupling cs)
CCOC(=O)c1cnc(-c2ccccc2)nc1N1CCOCC1	none
COc1ccc(NC2=C(Cl)C(=O)N(c3ccccc3)C2=O)c(OC)c1	TrxR1 inh 13µM
O=C(c1ccco1)[C@@H]1[C@@H]2C(=O)N(c3ccc(F)cc3)C(=O)[C@@H]2[C@H]2C=Cc3ccccc3N21	none
CC(=O)OC[C@H]1O[C@@H](O/N=C(\C)CCN2CCCc3nc(C)c(C)cc32)[C@H](OC(C)=O)[C@@H](OC(C)=O)[C@H]1OC(C)=O	none (no result: mIDH1 inhibitor, Eya2 inh, TrxR1 substrate, TrxR1 inh)
Fc1cccc(Cl)c1CNc1ccc(N2CCCC2)cc1	TrxR1 inh 3.98µM
c1cnc2c(c1)ccc1cccnc12	FBPA coupling cs -66!
CC(C)CCOc1ccc(CC(=O)NO)cc1	none (no result: mIDH1 inhibitor, FBPA coupling cs, Eya2 inh)
CCC(=O)NC(=S)Nc1ccccc1C(=O)OC	TrxR1 inh 50µM
O=C(CCc1nc2ccccc2[nH]1)N1CCc2ccccc2C1	FBPA coupling cs -34
O=C1C=CC(=O)N1c1cccc2cccnc12	TrxR1 inh 56µM (no result: FBPA coupling cs, Eya2 inh)
Cc1ccccc1S(=O)(=O)Cc1ccc(C(=O)N(C)C2CCCCC2)o1	TrxR1 inh 56µM (no result: FBPA coupling cs)
COC(=O)N[C@@H](/C=C/c1ccccc1)C[N+](=O)[O-]	none (no result: mIDH1 inhibitor, Eya2 inh, TrxR1 substrate, TrxR1 inh)
Cc1ccc2[nH]c(-c3ccc(F)cc3F)cc(=O)c2c1	none (no result: mIDH1 inhibitor, Eya2 inh, TrxR1 substrate, TrxR1 inh)
O=C(N/N=C/c1ccc(N2CCOCC2)o1)c1cccc(C(F)(F)F)c1	TrxR1 inh 7.1µM
CC(=O)c1ccc(N(C)C)c2c(N(C)C)cccc12	FBPA coupling cs -55

Bioassay records deposited in PubChem BioAssay by National Center for Advancing Translational Sciences (NCATS).
